Assay results: PubChem BioAssay (NCI)
This is part of a sample that, as a whole, favours compounds with a hit. Of some 83,000 tested, about 20% had one in any assay.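 The test compound was applied at a single concentration to cells in 96-well plates for 48 hours, and percent growth was recorded.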 The source made the active and inactive calls. The calls were made as follows: active = growth percent below 10; inactive = the rest.

Tests used:
Assay in all cases: NCI-60 one-dose screen, 48 h (100 = growth as untreated, 0 = no growth, -100 = all killed)
Conditions in all cases: 10 µM
SR leukemia = test system: SR leukemia
OVCAR-8 ovarian = test system: OVCAR-8 ovarian
OVCAR-4 ovarian = test system: OVCAR-4 ovarian
SK-OV-3 ovarian = test system: SK-OV-3 ovarian
IGROV1 ovarian = test system: IGROV1 ovarian
OVCAR-3 ovarian = test system: OVCAR-3 ovarian
HS 578T breast = test system: HS 578T breast
NCI/ADR-RES ovarian = test system: NCI/ADR-RES ovarian
T-47D breast = test system: T-47D breast
BT-549 breast = test system: BT-549 breast
MDA-MB-435 melanoma = test system: MDA-MB-435 melanoma
SW-620 colon = test system: SW-620 colon
MCF7 breast = test system: MCF7 breast
HCT-116 colon = test system: HCT-116 colon
HCC-2998 colon = test system: HCC-2998 colon
KM12 colon = test system: KM12 colon
OVCAR-5 ovarian = test system: OVCAR-5 ovarian

Measured: growth

CNC(=O)c1cc(Oc2ccc(NC(=O)Nc3ccc(Cl)c(OC4CCCCC4)c3)c(F)c2)ccn1
inactive: SR leukemia 42.2% | OVCAR-8 ovarian 40.7% | OVCAR-4 ovarian 28.6% | SK-OV-3 ovarian 72.8% | IGROV1 ovarian 62.9% | OVCAR-3 ovarian 33.8% | HS 578T breast 66% | NCI/ADR-RES ovarian 47.6% | BT-549 breast 72.6% | MDA-MB-435 melanoma 45.3% | SW-620 colon 62.9% | MCF7 breast 27.8% | HCT-116 colon 11.9% | HCC-2998 colon 82.6% | KM12 colon 26.2%
active: T-47D breast 5.13%

CC(C)c1[nH]nc2c(NCc3ccc(-c4ccccn4)cc3)nc(SCCN)nc12
inactive: OVCAR-8 ovarian 10.9% | IGROV1 ovarian 10.3% | HS 578T breast 11.1% | NCI/ADR-RES ovarian 48%
active: SR leukemia -7.09% | OVCAR-4 ovarian -3.8% | SK-OV-3 ovarian 3.32% | OVCAR-3 ovarian 5.51% | T-47D breast -15.6% | BT-549 breast -32% | MDA-MB-435 melanoma -39.6% | SW-620 colon 5.99% | MCF7 breast 1.59% | HCT-116 colon 5.28% | HCC-2998 colon -22.9% | KM12 colon 5.47%

CCc1ccc(-c2nnc(COc3ccc(-c4nc5ccc(C)cc5[nH]4)cc3OC)o2)cc1
active: SR leukemia -31.5% | OVCAR-4 ovarian -59.8%
inactive: OVCAR-8 ovarian 39.9% | SK-OV-3 ovarian 33.9% | IGROV1 ovarian 64.4% | OVCAR-3 ovarian 41.7% | HS 578T breast 28.2% | NCI/ADR-RES ovarian 42.1% | T-47D breast 15% | BT-549 breast 38.8% | MDA-MB-435 melanoma 36.8% | SW-620 colon 86.7% | MCF7 breast 30.6% | HCT-116 colon 37.1% | HCC-2998 colon 97.9% | KM12 colon 50.9%

CCOC(=O)c1cc(-c2ccccc2)nc(N)n1
inactive: SR leukemia 106% | OVCAR-8 ovarian 103% | OVCAR-5 ovarian 98.2% | OVCAR-4 ovarian 107% | SK-OV-3 ovarian 103% | IGROV1 ovarian 103% | OVCAR-3 ovarian 109% | HS 578T breast 92.5% | NCI/ADR-RES ovarian 100% | T-47D breast 114% | BT-549 breast 103% | MDA-MB-435 melanoma 102% | SW-620 colon 103% | MCF7 breast 87.6% | HCT-116 colon 104% | HCC-2998 colon 109% | KM12 colon 110%

COCCOC(=O)NC(=O)Nc1ccc(/C(=N/O)c2ccc(Cl)cc2)cc1
active: SR leukemia 8.7% | OVCAR-8 ovarian 4.12% | SK-OV-3 ovarian 4.2% | OVCAR-3 ovarian 0.755% | NCI/ADR-RES ovarian -3.69% | MDA-MB-435 melanoma 3.81% | HCT-116 colon 4.17% | HCC-2998 colon -1.35%
inactive: OVCAR-5 ovarian 47.1% | OVCAR-4 ovarian 43.7% | IGROV1 ovarian 30.9% | HS 578T breast 34.4% | T-47D breast 62.5% | BT-549 breast 50.9% | SW-620 colon 29% | MCF7 breast 14.3% | KM12 colon 11.7%

COc1ccc(-c2ccccc2)cc1C(=O)c1ccc(-c2ccccc2)cc1
active: MDA-MB-435 melanoma -7.15%
inactive: SR leukemia 23.8% | OVCAR-8 ovarian 93.1% | OVCAR-5 ovarian 87.8% | OVCAR-4 ovarian 96.3% | SK-OV-3 ovarian 76.6% | IGROV1 ovarian 63.5% | OVCAR-3 ovarian 60.9% | HS 578T breast 81.5% | NCI/ADR-RES ovarian 41.2% | T-47D breast 85.7% | BT-549 breast 76.8% | SW-620 colon 52.3% | MCF7 breast 50.6% | HCT-116 colon 60.8% | HCC-2998 colon 74.6% | KM12 colon 48.5%

CC(=O)Oc1c(C)c(C)c2c(c1C)CCC(C)(CC(=O)OCCCCCCCCCCC[P+](c1ccccc1)(c1ccccc1)c1ccccc1)O2 (stereo not drawn)
active: SR leukemia -34.7% | OVCAR-8 ovarian -44.1% | OVCAR-5 ovarian -37.4% | OVCAR-4 ovarian -83.2% | SK-OV-3 ovarian -18.4% | IGROV1 ovarian -46.2% | OVCAR-3 ovarian -90.5% | HS 578T breast -35.2% | NCI/ADR-RES ovarian -42.5% | T-47D breast -64.1% | BT-549 breast -91.4% | MDA-MB-435 melanoma -89.2% | SW-620 colon -68.2% | MCF7 breast -87.2% | HCT-116 colon -95.6% | HCC-2998 colon -61% | KM12 colon -71.3%

COc1cc(-c2nc3ccc(C)cc3[nH]2)ccc1OCc1nnc(-c2ccc(CC(C)C)cc2)o1
active: SR leukemia -2.79%
inactive: OVCAR-8 ovarian 97.8% | OVCAR-5 ovarian 102% | OVCAR-4 ovarian 91.2% | SK-OV-3 ovarian 94.4% | IGROV1 ovarian 91.4% | OVCAR-3 ovarian 101% | HS 578T breast 84% | NCI/ADR-RES ovarian 96% | T-47D breast 77.2% | BT-549 breast 101% | MDA-MB-435 melanoma 99.6% | SW-620 colon 106% | MCF7 breast 79.8% | HCC-2998 colon 115% | KM12 colon 97.5%

COc1cc(-c2cc(-c3ccc(C)cc3)nc3nc(N)[nH]c(=O)c23)ccc1Oc1ccnc2cc(Cl)ccc12
inactive: SR leukemia 50.9% | OVCAR-8 ovarian 79.5% | OVCAR-5 ovarian 115% | OVCAR-4 ovarian 66.3% | SK-OV-3 ovarian 95.3% | IGROV1 ovarian 77.9% | OVCAR-3 ovarian 84.1% | HS 578T breast 91.2% | NCI/ADR-RES ovarian 100% | T-47D breast 69.6% | BT-549 breast 112% | MDA-MB-435 melanoma 85.3% | SW-620 colon 98.2% | MCF7 breast 51.2% | HCT-116 colon 88.8% | HCC-2998 colon 79.5% | KM12 colon 67%

O=C(CCl)N1c2ccccc2Sc2ccc3ccccc3c21
active: SR leukemia -11.4% | OVCAR-8 ovarian -24.2% | OVCAR-4 ovarian -41.9% | IGROV1 ovarian -71.2% | OVCAR-3 ovarian -82.5% | HS 578T breast -0.68% | NCI/ADR-RES ovarian -25.8% | T-47D breast -68.2% | BT-549 breast -40.9% | MDA-MB-435 melanoma -34.7% | SW-620 colon -65.6% | MCF7 breast 10% | HCT-116 colon -99.6% | HCC-2998 colon -94.4% | KM12 colon -77.5%
inactive: OVCAR-5 ovarian 21% | SK-OV-3 ovarian 17.6%

O=C1/C(=C/c2ccc([N+](=O)[O-])s2)Oc2ccc(Cl)cc21
active: SR leukemia 1.07% | OVCAR-8 ovarian 1.27% | OVCAR-5 ovarian -80.6% | OVCAR-4 ovarian -76.5% | SK-OV-3 ovarian 7.47% | IGROV1 ovarian -67.9% | OVCAR-3 ovarian -68.8% | NCI/ADR-RES ovarian 4.88% | T-47D breast -34.9% | BT-549 breast -67.1% | MDA-MB-435 melanoma -60.4% | SW-620 colon -64.4% | MCF7 breast -26.7% | HCT-116 colon -52.7% | HCC-2998 colon -74.8% | KM12 colon -53.3%
inactive: HS 578T breast 17.6%
